Data on 6 compounds can be found in PubChem BioAssay (NCATS).

Experiment [1] is described as follows: Cellular Toxicity (caspase-3) Mesangial (AID 660).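 Further: combined caspase 3 and 7 activity read by Caspase-Glo luminescence; cells exposed to compound for 16 h before the caspase read.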 A digest of the protocol: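 Mesangial cells, 1000/well, 5 h settle at 37 °C; compound 16 h, 37 °C; Caspase-Glo 3/7 reagent 20 min RT; luminescence. Norm.: DMSO = 0%, tamoxifen 100 uM = 100%. AC50, Hill fit.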
Experiment [2] in a line: Cellular Toxicity (caspase-3) N2a (AID 665).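 Further: compound exposure lasted 16 h at 37 °C before readout.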 The conditions noted are these: N2a cells, luminescence, normalized: DMSO 0%, 10 µM staurosporine 100%; at 92.2 µM (top of the series). The method, boiled down: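 N2a cells, 1500/well, 5 h settle at 37 °C; cpd 16 h, 37 °C; Caspase-Glo 3/7, 1 h RT; luminescence. Norm: DMSO = 0, 10 uM staurosporine = 100%. AC50, Hill fit.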
A short description of experiment [3]: MultiTox-Fluor Cytotoxicity Assay - LYMP1-001 - Live Cells (AID 947).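 Further: 0% = DMSO only and full inhibition = tetraoctylammonium bromide control.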
The nature of experiment [4]: MultiTox-Fluor Cytotoxicity Assay - LYMP1-002 - Live Cells (AID 955). Further: on the % scale 0 is the no-effect control and ±100 the full control effect. A digest of the protocol:
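Read-out is live-cell protease activity (cell-permeant GF-AFC substrate, fluorescence Ex/Em=405/510), where a decrease indicates acute toxicity. Human lymphoblastoid cells were treated 16 hours at 37 C in a concentration series, and AC50 values came from standard Hill modelling.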

Experiment [5] is described as follows: Cell Viability - LYMP2-013 (AID 970).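 Further: cells exposed to compound for 24 h at 37 °C; 0% = DMSO only and full inhibition = tetraoctylammonium bromide control; nearly all actives have a fitted effect of over 55% in size.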 The method, boiled down:
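qHTS; 2500 lymphoblastoid cells/well; 5 hr 37 C settle; cpd 24 hr 37 C; CellTiter-Glo, 30 min RT; luminescence. AC50 = Hill fit.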

Experiment [6] can be described thus: Cell Viability - LYMP2-010 (AID 981). Further: on the % scale 0 is the no-effect control and ±100 the full control effect; nearly all actives have a fitted effect of over 55% in size. A digest of the protocol:
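Luminescent ATP signal (CellTiter-Glo) served as the viability read-out. Cells of the human lymphoblastoid line were treated with compound over a concentration range for 24 hours at 37 C, and AC50 values came from Hill-equation modeling.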

Experiment [7] is described as follows: qHTS assay for small molecule antagonists of peroxisome proliferator-activated receptor delta signaling (AID 588535; active means well fitted inhibition curve with a large enough effect in the signal ratio, with a control signal flat, not every such curve was filed as active; the % refers to the signal ratio;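 on max response: cells co-treated with a PPAR-delta agonist as stimulator during compound exposure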). The conditions noted are these: HEK293T PPARd-UAS-bla, beta-lactamase FRET ratio, 18 h; 460 nm channel. The method, boiled down:
(§1)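 HEK293T PPAR-delta-UAS-bla cells, 4000/well, 2% charcoal/dextran FBS; 5 h 37 C; cpd titration; 18 h 37 C; CCF4 2 h RT; FI 460/530 nm; Hill fit → IC50, efficacy.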

Experiment [8] deals with Peroxisome proliferator-activated receptor delta (Homo sapiens) (UniProt Q03181). The description is as above. The method, boiled down: as §1
Sequence of Peroxisome proliferator-activated receptor delta (Homo sapiens) (Q03181 whole entry, looked up): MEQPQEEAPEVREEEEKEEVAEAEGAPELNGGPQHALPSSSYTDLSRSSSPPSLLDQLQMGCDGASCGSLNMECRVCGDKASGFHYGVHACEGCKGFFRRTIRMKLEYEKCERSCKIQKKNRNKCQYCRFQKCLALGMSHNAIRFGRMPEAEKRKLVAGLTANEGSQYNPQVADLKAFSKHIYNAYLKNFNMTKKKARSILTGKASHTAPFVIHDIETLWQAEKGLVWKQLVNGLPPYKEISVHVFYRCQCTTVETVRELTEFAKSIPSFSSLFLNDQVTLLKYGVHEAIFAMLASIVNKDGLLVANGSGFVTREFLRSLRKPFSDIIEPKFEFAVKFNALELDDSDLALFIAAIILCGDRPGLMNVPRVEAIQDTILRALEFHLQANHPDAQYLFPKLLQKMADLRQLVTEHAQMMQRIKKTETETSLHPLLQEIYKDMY
A short description of experiment [9]: Cell Viability - SK-N-SH (AID 435; calls by dose curve;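 further: potency means the concentration at half of the fitted maximal effect; compound exposure lasted 40 h at 37 °C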). The conditions noted are these: SK-N-SH neuroblastoma cell viability qHTS. A digest of the protocol:
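Cells seeded at 1500 per well and incubated 5 hr at 37 °C. Compound added, then 40 hr at 37 °C. CellTiter-Glo added, 20 min at room temperature, luminescence read.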

A short description of experiment [10]: Cell Viability - Mesenchymal (AID 546).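 Further: cells exposed to compound for 40 hours before reading; 0% = DMSO only and -100% = 100 µM tamoxifen.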 The method, boiled down:
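AC50 values reflect the drop in intracellular ATP in a human kidney mesenchymal line derived from normal glomeruli. Treatment lasts 40 hr at 37 °C in complete medium, and the signal comes from CellTiter-Glo luminescence.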

A short description of experiment [11]: Cell Viability - LYMP2-007 (AID 979).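 Further: cells exposed to compound for 24 h before reading; 0% = DMSO only and the negative end = 92 µM tetraoctylammonium bromide; nearly all actives have a fitted effect of over 60% in size.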 A digest of the protocol:
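Luminescent ATP signal (CellTiter-Glo) serves as the viability read-out after 24 hr compound treatment of lymphoblastoid cells in complete medium at 37 C. Concentration-response data were fitted to the Hill equation to give AC50 values.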

Experiment [12] can be described thus: Cell Viability - LYMP2-018 (AID 985).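 Further: compound exposure lasted 24 hr at 37 °C; plate controls were DMSO only for no effect and tetraoctylammonium bromide at 92 µM for full effect; nearly all actives have a fitted effect of over 50% in size.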 A digest of the protocol: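 Luminescent ATP signal (CellTiter-Glo, read after 30 min at room temperature) reports viable cells after 24 hr compound treatment at 37 C. Concentration-response data were fitted to the standard Hill equation for AC50.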
Experiment [13] deals with Bile acid receptor (Homo sapiens) (UniProt Q96RI1). Description: qHTS assay for small molecule antagonists of farnesoid X receptor signaling (AID 588526; calls by dose curve; further: on the % scale 0 is the no-effect control and ±100 the full control effect). The method, boiled down:
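Beta-lactamase reporter antagonist mode: HEK293T FXR-UAS-bla cells, titrated compound, CDCA stimulation, 16 h 37 C, CCF4 dye 2 h RT. Data normalized to CDCA 50 uM and DMSO; Hill-fit IC50.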

In experiment [14] the target is Peroxisome proliferator-activated receptor gamma (Homo sapiens) (UniProt P37231). Description: qHTS assay for small molecule agonists of peroxisome proliferator-activated receptor gamma signaling (AID 588536; active means well fitted curve in the direction sought with a large enough effect in the signal ratio, with a control signal flat, not every such curve was filed as active; the % refers to the signal ratio;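 further: 0% = DMSO basal wells and 100% = rosiglitazone at 2 µM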). The method, boiled down:
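PPAR-gamma-UAS-bla HEK293 cells in medium with 1% charcoal/dextran-treated FBS were exposed to compounds for 16 h at 37 C. Beta-lactamase activity was read with CCF4 substrate (405 nm excitation, 460/530 nm emission).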
(In qHTS, concentration-response curves come from the screen itself.)

Experiment [15] addresses Retinoic acid receptor RXR-alpha (Homo sapiens) (UniProt P19793). Description: qHTS assay for small molecule agonists of retinoid X receptor alpha signaling (AID 588544; calls by dose curve; further: potency means the concentration at half of the fitted maximal effect;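 on activation: 0% = DMSO basal wells and 100% = reference agonist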).
Experiment [16] is described as follows: qHTS assay for small molecule activators of the p53 signaling pathway (AID 651743; active means well fitted activation curve with a large enough effect in the signal ratio, not every such curve was filed as active; the % refers to the signal ratio; further: % of control where 0% means no effect). To be noted: HCT-116 p53RE-bla, beta-lactamase FRET ratio, 16 h; activation: stronger effect = higher value. The method, boiled down: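 Read-out is fluorescence intensity from the LiveBLAzer B/G FRET substrate, added for 2 hours at room temperature after HCT-116 p53RE-bla cells had been incubated with compounds for 16 hours at 37 C.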

The nature of experiment [17]: qHTS assay for environmental chemicals that activate the Aryl hydrocarbon Receptor (AhR) signaling pathway (AID 651777). Further: % of control where 0% means no effect; nearly all actives have a fitted effect of over 15% in size. To be noted: 1A2-DRE human hepatoma cells, luciferase, 24 h; activation: stronger effect = higher value. The method, boiled down: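 AhR activation is scored as a rise in luciferase from a stable DRE–CYP1A2 promoter construct in human hepatoma cells. Treatment lasts 24 hr at 37 C; detection uses One-Glo after 30 min at room temperature.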

The target of experiment [18] is Peroxisome proliferator-activated receptor gamma (Homo sapiens) (UniProt P37231). As to the kind of experiment: qHTS assay for small molecule antagonists of peroxisome proliferator-activated receptor gamma signaling (AID 588537; active means well fitted inhibition curve with a large enough effect in the signal ratio, with a control signal flat, not every such curve was filed as active; the % refers to the signal ratio;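 further: reporter cells co-stimulated with 50 nM rosiglitazone agonist during compound treatment; % of control where 0% means no effect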). The method, boiled down: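 Antagonist mode, beta-lactamase reporter in HEK293; charcoal/dextran FBS 1%; 3000 cells/well, 37 C 6-6.5 h; cpd titration + rosiglitazone 50 nM final, 16 h 37 C; CCF4, 2 h RT; 460/530 nm; Hill fit → IC50, efficacy.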
Sequence of Peroxisome proliferator-activated receptor gamma (Homo sapiens) (P37231 whole entry, looked up): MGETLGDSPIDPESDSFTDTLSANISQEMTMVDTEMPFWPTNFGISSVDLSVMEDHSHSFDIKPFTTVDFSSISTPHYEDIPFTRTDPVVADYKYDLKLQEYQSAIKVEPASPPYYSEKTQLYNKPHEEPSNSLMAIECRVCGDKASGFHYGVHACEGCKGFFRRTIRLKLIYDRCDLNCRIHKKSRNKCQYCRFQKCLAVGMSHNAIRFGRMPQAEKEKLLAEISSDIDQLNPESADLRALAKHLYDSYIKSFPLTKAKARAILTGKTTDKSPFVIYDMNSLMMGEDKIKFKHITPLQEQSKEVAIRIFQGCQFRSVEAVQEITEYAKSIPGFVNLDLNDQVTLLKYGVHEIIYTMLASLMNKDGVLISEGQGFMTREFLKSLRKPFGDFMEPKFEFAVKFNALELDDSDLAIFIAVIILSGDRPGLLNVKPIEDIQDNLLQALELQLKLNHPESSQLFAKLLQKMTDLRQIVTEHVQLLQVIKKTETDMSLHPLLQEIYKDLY

Experiment [19] is described as follows: Cell Viability - LYMP1-002 - Assay at 24 hr (AID 993). Further: on the % scale 0 is the no-effect control and ±100 the full control effect. The method, boiled down: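 Cells plated 2500/well, 5 hr 37 C; compounds added, 24 hr 37 C; CellTiter-Glo added, 30 min RT; luminescence read. Tetraoctylammonium bromide positive control. Hill-equation AC50.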

Where “and” joins values, the source holds several entries; their conditions need not be identical. Identical values can stand only once. Inconclusive results are not listed. Calls of active or inactive are those of the source. Unless noted, the call rests on the fitted dose curve; in most records, active means well fitted curve in the direction sought with a large enough effect; inconclusive means small, poorly fitted or top-dose-only effect, or another doubt; inactive means no such curve, though single readings can be large; an effect the other way counts as inactive or inconclusive.

Sequence of Retinoic acid receptor RXR-alpha (Homo sapiens) (P19793 whole entry, looked up): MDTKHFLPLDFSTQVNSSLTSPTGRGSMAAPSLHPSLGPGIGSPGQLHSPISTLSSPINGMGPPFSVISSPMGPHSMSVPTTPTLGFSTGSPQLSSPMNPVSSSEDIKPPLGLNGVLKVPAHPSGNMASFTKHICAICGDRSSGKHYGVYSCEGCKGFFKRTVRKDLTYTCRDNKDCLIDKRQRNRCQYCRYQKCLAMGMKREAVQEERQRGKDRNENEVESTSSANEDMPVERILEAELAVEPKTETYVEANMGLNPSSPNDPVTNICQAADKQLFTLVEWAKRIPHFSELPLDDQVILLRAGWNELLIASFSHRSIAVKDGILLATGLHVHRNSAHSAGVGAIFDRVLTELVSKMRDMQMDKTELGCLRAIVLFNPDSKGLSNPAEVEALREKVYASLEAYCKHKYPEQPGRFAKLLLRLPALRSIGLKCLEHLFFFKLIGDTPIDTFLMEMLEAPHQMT
Sequence of Bile acid receptor (Homo sapiens) (Q96RI1 whole entry, looked up): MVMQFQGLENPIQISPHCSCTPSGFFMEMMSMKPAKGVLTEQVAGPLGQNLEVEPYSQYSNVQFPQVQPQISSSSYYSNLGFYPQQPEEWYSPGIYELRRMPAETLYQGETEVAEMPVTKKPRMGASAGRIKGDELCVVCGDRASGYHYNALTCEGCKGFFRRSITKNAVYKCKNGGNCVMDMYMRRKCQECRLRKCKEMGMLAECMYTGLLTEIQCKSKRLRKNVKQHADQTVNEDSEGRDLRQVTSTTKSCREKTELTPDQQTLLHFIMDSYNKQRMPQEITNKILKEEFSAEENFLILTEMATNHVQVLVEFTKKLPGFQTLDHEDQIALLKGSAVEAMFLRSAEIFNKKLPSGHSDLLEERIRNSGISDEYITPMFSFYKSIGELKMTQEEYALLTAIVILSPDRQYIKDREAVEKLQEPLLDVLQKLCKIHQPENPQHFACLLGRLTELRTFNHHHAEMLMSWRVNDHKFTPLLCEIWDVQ

As to `C=CC(N)=O`, the outcome in experiment [1] and in experiment [4] was inactive. For the same compound, in [2], the caspase-3 activation was -0.525% (inactive) and -0.998% (inactive). Further, the Potency entry in [3], in experiment [5], in [6] and in experiment [8] was “inactive” each time. Further, the max response in experiment [7] is 43.8% and 22.1%.
Regarding `Nc1ccccc1Cl`, in [9], the Potency was > 92 µM (inactive). Also, the compound was called inactive in experiment [10], in [1], in experiment [13] and in experiment [14]. The caspase-3 activation in [2] was 1.48% (inactive). The Potency result in experiment [3], in experiment [11], in experiment [12] and in experiment [8] was “inactive” each time. Also, in experiment [7], the max response was 6.02%.
On to `CC(C)(C)OOC(C)(C)C`, for which the Potency in experiment [9] was > 92 µM (inactive). Further, the compound was classed as inactive in experiment [10], in [1], in experiment [4], in experiment [13] and in experiment [14]. Besides, in experiment [2], the caspase-3 activation is 0.408% (inactive). Besides, the Potency entry in experiment [11], in experiment [12], in experiment [8] and in [15] was “inactive” throughout. The max response in experiment [7] was found to be 29.5%. The activation is -4.97% (inactive) in experiment [16] and -0.903% (inactive) in experiment [17].
Regarding `Clc1cccc(C(Cl)(Cl)Cl)n1`, the Potency in experiment [9] was > 92 µM (inactive). Also, the Potency result in experiment [5], in experiment [11], in experiment [6] and in [18] was “inactive” each time. In addition, the outcome in [13] and in [14] was inactive. In addition, the activation in experiment [16] was 0.471% (inactive) and 1.28% (inactive); in experiment [17], -1.44% (inactive) and -0.611% (inactive).
As for `Brc1ccccc1`, the call in experiment [1] and in [4] was inactive. Besides, the Potency result in [5], in experiment [11], in [19], in experiment [8], in experiment [18] and in experiment [15] was “inactive” throughout. In addition, in [7], the max response worked out at 10.8%. Further, the activation in experiment [16] was -1.82% (inactive) and -1.95% (inactive); in experiment [17] it was -1.29% (inactive) and 1.99% (inactive).
Take `C[C@]12CC[C@H]3[C@@H](CCC4=CC(=O)CC[C@@]43C)[C@@H]1CC[C@@H]2O`: the result in [10] and in experiment [4] was inactive. Also, in experiment [2], the caspase-3 activation was 3.16% (inactive). Further, the Potency entry in [11], in [6], in experiment [12], in experiment [19] and in [18] was “inactive” throughout. Further, in experiment [15], the Potency is 12.6 µM (active).
